Test results as given in article PMC5540273 (PLoS ONE, 2017).

Tests used:
Conditions in all cases: concentration: 1 μM, replicates: in singlicate; n = 1
ADCK4 = system: ADCK4
AKT1 = system: AKT1
AKT2 = system: AKT2
AKT3 = system: AKT3
ALK = system: ALK
AMPK-alpha1 = system: T1, AMPK-alpha1
T1 construct: gene PRKAA1

AMPK-alpha2 = system: T2, AMPK-alpha2
T2 construct: gene PRKAA2

ANKK1 = system: ANKK1
ARK5 = system: T3, ARK5
T3 construct: gene NUAK1

ASK1 = system: T4, ASK1
T4 construct: gene MAP3K5

ASK2 = system: T5, ASK2
T5 construct: gene MAP3K6

AURKA = system: AURKA
AURKB = system: AURKB
AURKC = system: AURKC
AXL = system: AXL
BIKE = system: T6, BIKE
T6 construct: gene BMP2K

BLK = system: BLK
BMPR1A = system: BMPR1A
BMPR1B = system: BMPR1B
BMPR2 = system: BMPR2
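Also: KINOMEscan kinase panel screen.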

SMILES | %Inh (ADCK4) | %Inh (AKT1) | %Inh (AKT2) | %Inh (AKT3) | %Inh (ALK) | %Inh (AMPK-alpha1) | %Inh (AMPK-alpha2) | %Inh (ANKK1) | %Inh (ARK5) | %Inh (ASK1) | %Inh (ASK2) | %Inh (AURKA) | %Inh (AURKB) | %Inh (AURKC) | %Inh (AXL) | %Inh (BIKE) | %Inh (BLK) | %Inh (BMPR1A) | %Inh (BMPR1B) | %Inh (BMPR2)
N#Cc1cnc2cc(-c3cnc(CNCCN4CCOCC4)s3)ccc2c1Nc1ccc(Oc2ccccc2)cc1 [GW664114] | 36% | 0% | 0% | 0% | 34% | 21% | 30% | 45% | 10% | 5% | 9% | 0% | 39% | 25% | 98% | 9% | 99% | 0% | 0% | 8%
Cc1ccc(NC(=O)c2ccnc(N3CCCCC3)c2)cc1-c1ccc(C(=O)NCC2CC2)cc1 [GW775610] | 0% | 0% | 0% | 0% | 10% | 19% | 0% | 0% | 2% | 0% | 0% | 66% | 25% | 35% | 31% | 10% | 10% | 0% | 0% | 0%
CN(c1ccc(NC(=O)N2CCN(CCCN3CCOCC3)CC2)cc1)c1ccnc(Nc2ccc(CS(C)(=O)=O)cc2)n1.Cl [GW830899] | 5% | 0% | 0% | 0% | 0% | 0% | 12% | 0% | 0% | 0% | 0% | 84% | 76% | 75% | 2% | 86% | 0% | 6% | 7% | 0%
COc1cc(Nc2nccc(N3CCC(NC(=O)Nc4ccc5c(c4)OCO5)C3)n2)cc(OC)c1OC (stereo not shown) [GSK1379766] | 69% | 0% | 2% | 0% | 63% | 2% | 10% | 36% | 24% | 4% | 12% | 86% | 69% | 90.1% | 0% | 74% | 0% | 0% | 0% | 30%
CSc1ccc(NC2=C(c3ccc(Cl)cc3)C(=O)NC2=O)cc1 [SB-317658] | 0% | 9% | 8% | 10% | 0% | 23% | 30% | 3% | 0% | 0% | 25% | 32% | 9% | 2% | 10% | 0% | 0% | 6% | 0% | 0%
O=C(O)C(F)(F)F.O=c1[nH]ccc2nc(N[C@@H]3CCNC3)nc(Nc3ccc4c(c3)S(=O)(=O)CC4)c12 [GSK2181306] | 15% | 0% | 0% | 47% | 86% | 89% | 81% | 97.4% | 99.9% | 0% | 38% | 83% | 72% | 87% | 100% | 98.8% | 28% | 0% | 7% | 99.5%
c1ccc(Oc2ccc(Nc3ccnc4cc(-c5ccc(CN6CCCCC6)o5)ccc34)cc2)nc1 [GW567143] | 8% | 0% | 14% | 0% | 26% | 0% | 0% | 9% | 12% | 0% | 24% | 10% | 80% | 44% | 8% | 8% | 95.5% | 0% | 0% | 0%
Fc1cc(Cl)ccc1Nc1ccnc2cc(-c3ccc(CN4CCSCC4)o3)ccc12 [GW560106] | 31% | 0% | 2% | 0% | 28% | 3% | 18% | 14% | 13% | 0% | 0% | 100% | 0% | 18% | 33% | 4% | 97.7% | 14% | 45% | 5%
Nc1cccc(-c2ccc3c(N)n[nH]c3c2)c1 [GSK2193613] | 16% | 0% | 0% | 23% | 0% | 0% | 16% | 16% | 0% | 0% | 0% | 10% | 0% | 46% | 0% | 82% | 87% | 0% | 89% | 3%
Cc1ccc(O)cc1Nc1ccnc2cc(-c3ccc(CN4CCCCC4)o3)ccc12 [GW557777] | 88% | 0% | 3% | 0% | 0% | 0% | 0% | 0% | 0% | 37% | 0% | 0% | 0% | 15% | 0% | 4% | 99.7% | 61% | 99.9% | 0%
Fc1cc(Cl)ccc1Nc1ccnc2cc(-c3ccc(CN4CCOCC4)o3)ccc12 [GW560109] | 13% | 0% | 0% | 19% | 62% | 0% | 21% | 16% | 4% | 16% | 8% | 89% | 35% | 35% | 40% | 21% | 94.4% | 18% | 62% | 0%
COc1ccc(C2=C(Nc3cccc(O)c3)C(=O)NC2=O)cc1 [SB-390766] | 9% | 0% | 12% | 0% | 73% | 100% | 10% | 32% | 0% | 35% | 7% | 13% | 33% | 0% | 35% | 0% | 0% | 0% | 0% | 24%
Cn1cc(-c2ccc3c(c2)CCN3C(=O)Cc2cc(F)cc(C(F)(F)F)c2)c2c(N)ncnc21 [GSK2635225] | 10% | 0% | 0% | 0% | 0% | 3% | 21% | 25% | 15% | 0% | 0% | 20% | 56% | 54% | 94% | 23% | 40% | 0% | 0% | 0%
Cc1ccc(Nc2ccnc(Nc3ccc(C)c(F)c3)n2)cc1O.Cl [GW582868] | 74% | 0% | 0% | 0% | 38% | 0% | 0% | 0% | 40% | 0% | 0% | 0% | 0% | 19% | 32% | 29% | 51% | 7% | 30% | 7%
CN(c1ccc2c(c1)nc(NCc1ccccc1)n2C)c1ccnc(Nc2ccc(CS(C)(=O)=O)cc2)n1.Cl [GW811603] | 7% | 0% | 0% | 1% | 49% | 2% | 0% | 0% | 0% | 9% | 0% | 87% | 79% | 63% | 85% | 24% | 39% | 0% | 4% | 22%
Cc1cc(-c2ccnc(Nc3cccc(C#N)c3)n2)cc(C)c1O [GSK1440913] | 72% | 0% | 0% | 0% | 7% | 17% | 32% | 9% | 23% | 0% | 11% | 47% | 19% | 70% | 51% | 99.5% | 0% | 0% | 0% | 16%
COC(=O)Nc1nc2ccc(Oc3ccc(NC(=O)Nc4cc(C(F)(F)F)ccc4F)cc3)cc2[nH]1.Cl [GW654607] | 54% | 0% | 100% | 0% | 18% | 19% | 15% | 13% | 9% | 12% | 15% | 0% | 92.3% | 42% | 97.3% | 10% | 67% | 18% | 0% | 0%
